Bioassay records deposited in PubChem BioAssay by National Center for Advancing Translational Sciences (NCATS).
DT40 TDP1 no CPT: qHTS for Inhibitors of human tyrosyl-DNA phosphodiesterase 1 (TDP1): qHTS in cells in absence of CPT; DT40 Tdp1-/- hTDP1 cells, no CPT, ATP luminescence, 48 h; Potency, µM (series often up to 46.2 µM), actives largely listed as inhibitors; 15% of 420,000 active; AID 686978, 2013; further: nearly all actives have a fitted effect of over 55% in size
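Readout: luminescence from CellTiter-Glo after 30 min in the dark at RT. Cells: DT40 Tdp1-/- with stable hTDP1, 400/well. Exposure: compounds alone, ≥48 hr, 37 °C.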
TDP1 cell CPT: qHTS for Inhibitors of human tyrosyl-DNA phosphodiesterase 1 (TDP1): qHTS in cells in presence of CPT | chicken DT40 Tdp1-/-;hTDP1 cells + 20 nM CPT, ATP luminescence, 48 h | Potency, µM (top dose mostly 46.2 µM), usual class: inhibitors | 12% of 420,000 active | AID 686979, 2013; further: nearly all actives have a fitted effect of over 55% in size
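Cell growth measured by CellTiter-Glo luminescence after a minimum 48 h, 37 C compound exposure with 20 nM CPT in Tdp1-knockout DT40 cells stably expressing hTDP1, seeded 400/well; qHTS titration format.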
RORg inh: qHTS for inhibitors of ROR gamma transcriptional activity; Drosophila S2 Gal4-RORgamma UAS-luciferase reporter, 20 h; Potency, µM (series often up to 53.6 µM), actives largely listed as inhibitors; Nuclear receptor ROR-gamma (Mus musculus), P51450; 5.4% of 310,000 active; further: nearly all actives have a fitted effect of over 60% in size
Target sequence (P51450 whole entry, looked up, the tested form may be a part): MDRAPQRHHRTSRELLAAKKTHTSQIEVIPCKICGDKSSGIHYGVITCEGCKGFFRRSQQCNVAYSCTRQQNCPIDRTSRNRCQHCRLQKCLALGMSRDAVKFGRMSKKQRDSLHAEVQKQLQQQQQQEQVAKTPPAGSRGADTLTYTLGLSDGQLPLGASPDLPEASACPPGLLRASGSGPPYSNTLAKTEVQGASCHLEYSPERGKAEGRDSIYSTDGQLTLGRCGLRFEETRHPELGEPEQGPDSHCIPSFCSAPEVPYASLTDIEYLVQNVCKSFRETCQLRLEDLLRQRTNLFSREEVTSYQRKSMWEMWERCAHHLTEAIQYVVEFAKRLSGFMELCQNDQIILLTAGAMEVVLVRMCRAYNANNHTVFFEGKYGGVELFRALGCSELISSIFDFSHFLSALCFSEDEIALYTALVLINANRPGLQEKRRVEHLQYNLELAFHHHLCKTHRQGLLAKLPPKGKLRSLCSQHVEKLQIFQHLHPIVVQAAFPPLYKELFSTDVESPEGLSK
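In this cell-based reporter format, copper sulfate (700 uM final) drives Gal4–ROR gamma fusion expression from a metallothionein promoter in Drosophila Schneider cells; compounds preincubated 1 hr, reporter read after 20 hr at ambient temperature.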
LDHA inh: qHTS assay for inhibitors of human lactate dehydrogenase; L-lactate dehydrogenase A chain (Homo sapiens), P00338; purified LDHA, NADH/diaphorase-resazurin fluorescence; hits give low values; activity change, % (values are at about 110 or 230 µM); 0.15% of 480,000 active; AID 1347041, 2019; in the data active means activity change below about -30%; inconclusive means mostly about -25% to -30%
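Human LDH5 (2 nM) was incubated with 0.06 mM NADH and 0.2 mM pyruvate for 5 min at room temperature in Tris pH 7.4. Remaining NADH was coupled through diaphorase/resazurin, and resorufin fluorescence was read at 0 and 20 min.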
IL-1B inflam inh: qHTS for Inhibitors of Inflammasome Signaling: IL-1-beta AlphaLISA Primary Screen | THP-1 LPS/ATP IL-1B secretion, AlphaLISA, 16 h; hits give low values | activity change, % at 57.5 µM | 4.7% of 360,000 active | AID 743279, 2014; in the data active means activity change below about -50%; inconclusive means mostly about -30% to -49%
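Secreted IL-1B measured by AlphaLISA bead assay after 16 h compound exposure of THP-1 cells; compounds (final up to 57.5 uM) added 1 h before LPS (250 ng/mL) and ATP (1.25 mM) stimulation; lower signal means less secretion.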
Gal4-VP16 FLuc: VP16 counterscreen qHTS for inhibitors of ROR gamma transcriptional activity. Drosophila S2 Gal4-VP16 UAS-luciferase, luminescence, 20 h. Potency, µM (titrated, usually from 53.6 µM), hits mostly inhibitors. 3.5% of 310,000 active;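 further: Gal4-VP16 expression switched on by copper sulfate through the metallothionein promoter; nearly all actives have a fitted effect of over 50% in size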
Of the large screens only hits and unclear results are named; the others gave an inactive call. Hits are enriched below; roughly 18% of the tested compounds scored in any of these assays. Unless noted, the call rests on the fitted dose curve; in most records, active means well fitted curve in the direction sought with a large enough effect; inconclusive means small, poorly fitted or top-dose-only effect, or another doubt; inactive means no such curve, though single readings can be large; an effect the other way counts as inactive or inconclusive.

COCCNc1oc(-c2ccccc2C)nc1C#N	none (no result: DT40 TDP1 no CPT, TDP1 cell CPT, RORg inh, IL-1B inflam inh, Gal4-VP16 FLuc)
O=C(CCCCCn1c(SCC(=O)c2ccccc2)nc2ccccc2c1=O)NCc1ccco1	DT40 TDP1 no CPT 21µM, TDP1 cell CPT 8.2µM
COc1ccc([C@H]2CC(=O)C=C(c3cccc(OC(F)(F)F)c3)C2)cc1	DT40 TDP1 no CPT inconclusive, TDP1 cell CPT 23.1µM (no result: RORg inh, Gal4-VP16 FLuc)
COC(=O)Cn1c(Br)nc2c1c(=O)[nH]c(=O)n2C	none (no result: DT40 TDP1 no CPT, TDP1 cell CPT, RORg inh, IL-1B inflam inh, Gal4-VP16 FLuc)
Cc1cnc(NC(=O)[C@@H](NC(=O)c2ccccc2F)C(C)C)s1	none (no result: DT40 TDP1 no CPT, TDP1 cell CPT, RORg inh, IL-1B inflam inh, Gal4-VP16 FLuc)
N#C/C(=C\c1c[nH]c2ccc(Br)cc12)c1ccccn1	DT40 TDP1 no CPT 21µM, TDP1 cell CPT inconclusive, IL-1B inflam inh -84
COc1cccc(-c2cnc3c(NC=O)cc(-c4cccc(C(=O)N(C)C)c4)cn23)c1	DT40 TDP1 no CPT inconclusive, TDP1 cell CPT inconclusive (no result: RORg inh, Gal4-VP16 FLuc)
Cn1c(=O)c2c(nc(Br)n2C/C=N/NC(N)=S)n(C)c1=O	DT40 TDP1 no CPT inconclusive, TDP1 cell CPT 20.6µM, RORg inh 5.01µM (no result: IL-1B inflam inh)
COc1ccc(-c2csc(C(C)(O)c3ccccc3)n2)cc1 (stereo not given)	DT40 TDP1 no CPT inconclusive, TDP1 cell CPT 16.4µM (no result: RORg inh, Gal4-VP16 FLuc)
CCC(C)C(N)C(=O)NC(CC(N)=O)C(=O)NC(CC(C)C)C(=O)NC(CCCCN)C(=O)NC(C)C(=O)NC(CC(C)C)C(=O)NC(C)C(=O)NC(C)C(=O)NC(CC(C)C)C(=O)NC(C)C(=O)NC(CCCCN)C(=O)NC(CCCCN)C(=O)NC(C(=O)NC(CC(C)C)C(N)=O)C(C)CC (stereo not given)	RORg inh inconclusive, Gal4-VP16 FLuc 18µM (no result: DT40 TDP1 no CPT, TDP1 cell CPT, LDHA inh, IL-1B inflam inh)
CC(=O)Nc1ccc(NC(=O)c2nc(S(=O)(=O)Cc3ccc(F)cc3)ncc2Cl)cc1	DT40 TDP1 no CPT 0.41µM, TDP1 cell CPT 0.73µM (no result: RORg inh, IL-1B inflam inh, Gal4-VP16 FLuc)
COc1ccc(-c2csc(NC(=O)CN3C(=O)NC4(CCCC4)C3=O)n2)c(OC)c1	DT40 TDP1 no CPT inconclusive, TDP1 cell CPT inconclusive, IL-1B inflam inh inconclusive (no result: RORg inh, Gal4-VP16 FLuc)
Cc1ccccc1OCc1nc(-c2ccccc2OCC(=O)N2CCC(C)CC2)no1	none (no result: DT40 TDP1 no CPT, TDP1 cell CPT, RORg inh, IL-1B inflam inh, Gal4-VP16 FLuc)
S=C(S)O[C@@H]1C[C@@H]2C[C@H]1[C@@H]1CCC[C@H]21	RORg inh 0.56µM, Gal4-VP16 FLuc 1µM (no result: LDHA inh, IL-1B inflam inh)
COc1cccc2sc(N(CCN(C)C)C(=O)/C=C/c3cccs3)nc12	DT40 TDP1 no CPT 21µM, TDP1 cell CPT inconclusive, RORg inh inconclusive, Gal4-VP16 FLuc inconclusive
CC(C)(C)c1ccc(-c2csc(NC(=O)CN3C(=O)NC4(CCCCC4)C3=O)n2)cc1	DT40 TDP1 no CPT 9.2µM, TDP1 cell CPT 10µM
CCC(CC)C(NC(=O)CCc1cccs1)c1ccccc1 (stereo not given)	none (no result: DT40 TDP1 no CPT, TDP1 cell CPT, RORg inh, IL-1B inflam inh, Gal4-VP16 FLuc)
O=c1c(CCc2ccccc2)nc2cnc(N3CCOCC3)nc2n1Cc1cccs1	none (no result: LDHA inh, IL-1B inflam inh)
CN1C2=CC=CC=CC2=[N+](C)C12C([N+](=O)[O-])=CC(=[N+]([O-])[O-])C=C2[N+](=O)[O-] (stereo not given)	DT40 TDP1 no CPT 2.1µM, TDP1 cell CPT inconclusive (no result: IL-1B inflam inh)
O=C(OCc1cccc(Br)c1)c1cccc(O)c1	none (no result: DT40 TDP1 no CPT, TDP1 cell CPT, RORg inh, IL-1B inflam inh, Gal4-VP16 FLuc)
COc1cccc2c(C)nc(Nc3nc(C)c(Cc4ccc(C)cc4)c(=O)[nH]3)nc12	none (no result: DT40 TDP1 no CPT, TDP1 cell CPT, RORg inh, IL-1B inflam inh, Gal4-VP16 FLuc)
CO[C@H]1C[C@@H]2CC[C@@H](C)[C@@](O)(O2)C(=O)C(=O)N2CCCC[C@H]2C(=O)O[C@H]([C@H](C)C[C@@H]2CC[C@@H](OCCO)[C@H](OC)C2)CC(=O)[C@H](C)/C=C(\C)[C@@H](O)[C@@H](OC)C(=O)[C@H](C)C[C@H](C)/C=C/C=C/C=C/1C	DT40 TDP1 no CPT 0.027µM, TDP1 cell CPT 0.042µM, RORg inh inconclusive, Gal4-VP16 FLuc inconclusive (no result: LDHA inh, IL-1B inflam inh)
COC(=O)c1c(-c2cccnc2)csc1NC(=O)c1cc(C)on1	DT40 TDP1 no CPT 16.4µM, TDP1 cell CPT inconclusive, RORg inh inconclusive
O=C(OCc1cn([C@@H]2C[C@H](c3ccccc3)N(Cc3cccs3)C[C@H]2O)nn1)c1ccccc1	none (no result: RORg inh, Gal4-VP16 FLuc)
CC(OC(=O)c1ccccc1Cc1ccccc1)C(=O)NC(N)=O (stereo not given)	none (no result: DT40 TDP1 no CPT, TDP1 cell CPT, RORg inh, IL-1B inflam inh, Gal4-VP16 FLuc)
O=C(O)/C=C/C(=O)Nc1ccc(Cl)c(C(F)(F)F)c1	none (no result: DT40 TDP1 no CPT, TDP1 cell CPT, RORg inh, IL-1B inflam inh, Gal4-VP16 FLuc)
Cc1ccc(NC(=O)CSc2cn(CC(=O)N3CCOCC3)c3ccccc23)cc1Cl	DT40 TDP1 no CPT 20.6µM, TDP1 cell CPT 20.6µM (no result: RORg inh, IL-1B inflam inh, Gal4-VP16 FLuc)
